In PubChem BioAssay (NCI):
This is part of a sample that, as a whole, favours compounds with a hit. Of some 83,000 tested, about 20% had one in any assay.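 48-hour exposure, single concentration, 96-well plates; percent growth endpoint where 0 means no net growth. Active: below 10.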 Unmarked numbers belong to inactive results. The source made the active and inactive calls.

Key:
Assay in all cases: NCI-60 one-dose screen, 48 h (100 = growth as untreated, 0 = no growth, -100 = all killed)
Settings in all cases: 10 µM unless noted
[1] = tested on: HCT-15 colon
[2] = tested on: HT29 colon
[3] = tested on: SNB-75 CNS
[4] = tested on: SNB-19 CNS
[5] = tested on: U251 CNS
[6] = tested on: PC-3 prostate
[7] = tested on: SK-MEL-5 melanoma
[8] = tested on: UACC-62 melanoma
[9] = tested on: LOX IMVI melanoma
[10] = tested on: SK-MEL-28 melanoma

O=C(CSc1nnc(-c2ccc(Cl)cc2)n1-c1ccccc1)Nc1ccc(Cl)cc1
growth [1]: 81.5%
growth [2]: 62.6%
growth [3]: -11.2% (active)
growth [4]: 59.6%
growth [5]: 32.7%
growth [6]: 61.4%
growth [7]: 82.2%
growth [8]: 76.1%
growth [9]: 10.8%
growth [10]: 71.2%

COc1ccc(/C=N/NC(=O)c2c(N)nn(C)c2Nc2ccccc2)cc1
growth [1]: 19.1%
growth [2]: 18.6%
growth [3]: 35.1%
growth [4]: 36.8%
growth [5]: 33.3%
growth [6]: 55.9%
growth [7]: 57.2%
growth [8]: 23.7%
growth [9]: 18.9%
growth [10]: 57.5%

Brc1cccc(-c2cc(-c3cnc4c(c3)OCCO4)n[nH]2)c1
growth [1]: 21.1%
growth [2]: 18.8%
growth [3]: 46.9%
growth [4]: 59.8%
growth [5]: 43.3%
growth [6]: 79.1%
growth [7]: 24.2%
growth [8]: 55.5%
growth [9]: 37.1%
growth [10]: 59%

CN1CCN(Cc2ccc(NC(=O)c3cncc(C#Cc4cnc5ccc(O[C@@H]6CCOC6)nn45)c3)cc2C(F)(F)F)CC1
growth [1]: -40.4% (active)
growth [2]: -54.6% (active)
growth [3]: -98.4% (active)
growth [4]: -48.9% (active)
growth [5]: -72.9% (active)
growth [6]: -40.4% (active)
growth [7]: -97.4% (active)
growth [8]: -76.3% (active)
growth [9]: -96.9% (active)
growth [10]: -82.4% (active)

C1=CC(c2nn3c(-c4ccccc4)nnc3s2)=Cc2ccccc2O1
growth [1]: 23.5%
growth [2]: 82.1%
growth [3]: 78.3%
growth [4]: 74.9%
growth [5]: 84.9%
growth [6]: 80.5%
growth [7]: 95.6%
growth [8]: 74%
growth [9]: -24.4% (active)
growth [10]: 30.6%

CC1=C(C)C(=O)C(Nc2cccc(C(=O)OC(C)(C)C)c2)=CC1=O
growth [1]: 60.4%
growth [2]: 104%
growth [3]: 71%
growth [4]: 78.2%
growth [5]: 64.3%
growth [6]: 76.7%
growth [7]: 31.3%
growth [8]: 65.6%
growth [9]: 47.3%
growth [10]: 96.5%

C/C(=N\NC(=O)/C=C/CC(=O)O)c1nnn(-c2ccc([N+](=O)[O-])cc2)c1C
growth [1]: 105%
growth [2]: 106%
growth [3]: 97.6%
growth [4]: 98.3%
growth [5]: 100%
growth [6]: 94.7%
growth [7]: 99.2%
growth [8]: 101%
growth [9]: 101%
growth [10]: 114%

Cc1ccc(N2CCN(C3=C(Cl)C(=O)c4ncccc4C3=O)CC2)cc1
growth [1]: 21%
growth [2]: 106%
growth [3]: 99.1%
growth [4]: 70.3%
growth [5]: 72.4%
growth [6]: 63.3%
growth [7]: 90.4%
growth [8]: 29.2%
growth [9]: -32.6% (active)
growth [10]: 80.9%

COc1cc(/C=N\NC(=O)c2ccc3nc(-c4ccc(Br)cc4)[nH]c3c2)cc(OC)c1OC
growth [1]: 79.4%
growth [2]: 25.3%
growth [3]: 57.1%
growth [4]: 59.3%
growth [5]: 45.1%
growth [6]: 46.2%
growth [7]: 27.5%
growth [8]: 28.1%
growth [9]: 35.2%
growth [10]: 30.2%

O=C(COc1ccc(/C=C2\C(=O)Nc3cc(Cl)ccc32)cc1)Nc1ccc(Cl)cc1
growth [1]: 42.5%
growth [2]: 74.6%
growth [3]: 78.9%
growth [4]: 82.1%
growth [5]: 85.2%
growth [6]: 54.5%
growth [7]: 72.8%
growth [8]: 24.6%
growth [9]: 44.8%
growth [10]: 78.7%

O=C1[C@@H]2Cc3c([nH]c4ccccc34)[C@@H](c3ccc(Cl)cc3)N2C(=O)CN1C1CCN(Cc2ccccc2)CC1
growth [1]: 34.1%
growth [2]: -28.4% (active)
growth [3]: 29%
growth [4]: 50.5%
growth [5]: 34.7%
growth [6]: 21.4%
growth [7]: 54.2%
growth [8]: 62.3%
growth [9]: -15% (active)
growth [10]: 88.1%

Nc1ncc(-c2ccc3ncnc(NCc4ccccc4)c3c2)cn1
growth [1]: 42.8%
growth [2]: 55.3%
growth [3]: 41.2%
growth [4]: 52%
growth [5]: 64.1%
growth [6]: 34.7%
growth [7]: 48.6%
growth [8]: 44.8%
growth [9]: 38.6%
growth [10]: 57.6%

CCOC(=O)c1c(NC(=O)c2ccc(C(F)(F)F)cc2)sc2c3c(ccc12)OCN(C)C3
growth [1]: -38.2% (active)
growth [2]: -81% (active)
growth [3]: 69.7%
growth [4]: 26.7%
growth [5]: -72.5% (active)
growth [6]: 65.3%
growth [7]: 94.7%
growth [8]: 88%
growth [9]: -95.1% (active)
growth [10]: 95.8%

CCOP(=O)(OCC)OC[C@]12CCC(C)(C)CC1C1=CC[C@@H]3[C@@]4(C)CCCNC(C)(C)[C@@H]4CC[C@@]3(C)[C@]1(C)CC2 (stereo not given in full)
growth [1]: 44.3%
growth [2]: 42%
growth [3]: 93.6%
growth [4]: 87%
growth [5]: 56.3%
growth [6]: 51.3%
growth [7]: 80.7%
growth [8]: 90.5%
growth [9]: 25.3%
growth [10]: 101%

CCNC(=O)Oc1ccc(/C(=C(/C)c2ccc(OC)cc2)c2ccc(OCCN3CCCCCC3)cc2)cc1
growth [1]: -25.8% (active)
growth [2]: 10.5%
growth [3]: 59.4%
growth [4]: 61%
growth [5]: 38.8%
growth [6]: 31.3%
growth [7]: 78.5%
growth [8]: 41%
growth [9]: -6.62% (active)
growth [10]: 19.8%

O=C(CSc1nc2ccccc2c(=O)n1-c1ccccc1)N/N=C/c1ccc(Oc2ccc(Cl)cc2)cc1
growth [1]: 60.8%
growth [2]: 59.1%
growth [3]: 60.1%
growth [4]: 33.2%
growth [5]: 15.2%
growth [6]: 58.7%
growth [7]: 71.2%
growth [8]: 66.6%
growth [9]: 14%
growth [10]: 62.4%

CC(=O)c1c([Si](C)(C)C)c2cc(C#N)ccn2c1C(=O)c1ccc(Br)cc1
growth [1]: 85.1%
growth [2]: 67.8%
growth [3]: 95.1%
growth [4]: 86.9%
growth [5]: 93.2%
growth [6]: 76%
growth [7]: 91.2%
growth [8]: 74.9%
growth [9]: 99.6%
growth [10]: 92.1%

CNC(=O)c1cc(N2CCc3cc(NC(=O)Nc4ccc(N5CCOCC5)c(C(F)(F)F)c4)ccc32)ccn1
growth [1]: 5.54% (active)
growth [2]: 28.5%
growth [3]: 38.6%
growth [4]: 23.1%
growth [5]: 29.2%
growth [6]: 7.98% (active)
growth [7]: 12.9%
growth [8]: -29.8% (active)
growth [9]: 12.5%
growth [10]: 49.8%

Cc1ccc2c(n1)C(=O)C(Cl)=C(Nc1cccc(C(=O)OC(C)(C)C)c1)C2=O
growth [1]: 47.1%
growth [2]: 114%
growth [3]: 95.7%
growth [4]: 97.6%
growth [5]: 88.5%
growth [6]: 72%
growth [7]: 88.1%
growth [8]: 90.7%
growth [9]: 8.98% (active)
growth [10]: 103%

COc1cc(OC)cc(-c2cc(-c3c[nH]c4ccccc34)nc(-c3c[nH]c4ccccc34)c2C#N)c1
growth [1]: 102%
growth [2]: 108%
growth [3]: 87.6%
growth [4]: 96.6%
growth [5]: 100%
growth [6]: 93.6%
growth [7]: 98.5%
growth [8]: 93.6%
growth [9]: 82.7%
growth [10]: 101%

NC(N)=NS(=O)(=O)c1ccc(N=Nc2c(N)nn(-c3ccc([N+](=O)[O-])cc3[N+](=O)[O-])c2N)cc1
growth [1]: 99.9%
growth [2]: 105%
growth [3]: 94.7%
growth [4]: 99.8%
growth [5]: 99.9%
growth [6]: 92.8%
growth [7]: 99%
growth [8]: 95.2%
growth [9]: 97.2%
growth [10]: 109%

CC(=O)Nc1ccccc1-c1nc2ccccc2s1
growth [1]: 96.7%
growth [2]: 105%
growth [3]: 69.8%
growth [4]: 94.6%
growth [5]: 108%
growth [6]: 102%
growth [7]: 99%
growth [8]: 94.3%
growth [9]: 97.3%
growth [10]: 112%

Cc1cc(NS(=O)(=O)c2ccc(NC(=O)CSc3nc4ccccc4c(=O)n3-c3ccccc3)cc2)no1
growth [1]: 106%
growth [2]: 104%
growth [3]: 77.3%
growth [4]: 94.2%
growth [5]: 100%
growth [6]: 95%
growth [7]: 98.4%
growth [8]: 88.6%
growth [9]: 94.1%
growth [10]: 95.9%

N#Cc1c(-c2cccs2)c(C#N)c(=O)n(Cc2nc3ccccc3[nH]2)c1N
growth [1]: 98.2%
growth [2]: -93% (active)
growth [3]: 78.7%
growth [4]: 101%
growth [5]: 94.2%
growth [6]: 97.4%
growth [7]: 95.1%
growth [8]: 90.5%
growth [9]: 100%
growth [10]: 110%
